Compounds with a hit are over-represented: about 3.5% of the library has one in this group of screens.
KCNK9 block – inhibitors of human KCNK9 two-pore domain potassium channel. Q9NPC2. HEK293 KCNK9, FluxOR thallium flux fluorescence; active compounds read low. B-score at 10 µM. 310,000 tested, 1.2% active;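 active = ratio B-score over 3 SD below the library mean, with starting fluorescence within 5 SD of its mean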;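 note: negative B-score means less thallium flux so channel inhibition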
TMEM16A act – activators or potentiators of mouse TMEM16A chloride channel; HEK293 TMEM16A/YFP-H148Q/I152L, iodide quench fluorescence; active compounds read low; 340,000 tested, 0.3% active; B-score at 10 µM; Q8BHY3;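 active = fluorescence-ratio B-score plate-corrected deviation score at least 3 library SD below zero, with starting fluorescence score within 5 deviations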;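 note: channel opened by trigger with iodide after compound preincubation; score built on the fluorescence ratio of max minus min over baseline; more negative score means more quench and so TMEM16A activation or potentiation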
KCNK3 block – human KCNK3 channel inhibition, primary screen; O14649; CHO-KCNK3 thallium flux, FluxOR fluorescence; active compounds read low; B-score at 10 µM; 340,000 tested, 0.84% active;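 active = B-score under library mean minus 4 SD, starting fluorescence ratio at most library mean plus 5 SD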;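 note: more negative B-score means stronger inhibition of thallium flux through KCNK3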
Target sequence (O14649 whole entry, looked up): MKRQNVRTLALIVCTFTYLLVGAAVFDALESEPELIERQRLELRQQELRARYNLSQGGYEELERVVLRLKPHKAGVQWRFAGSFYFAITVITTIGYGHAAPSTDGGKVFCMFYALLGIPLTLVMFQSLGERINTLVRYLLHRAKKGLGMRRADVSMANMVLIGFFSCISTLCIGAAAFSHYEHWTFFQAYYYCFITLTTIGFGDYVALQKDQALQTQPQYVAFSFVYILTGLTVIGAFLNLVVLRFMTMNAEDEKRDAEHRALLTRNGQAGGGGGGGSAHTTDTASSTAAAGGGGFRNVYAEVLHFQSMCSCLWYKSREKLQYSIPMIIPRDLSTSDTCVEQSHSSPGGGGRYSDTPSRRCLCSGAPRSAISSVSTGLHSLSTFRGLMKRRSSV
ANO1 block – inhibitors of mouse TMEM16A calcium-activated chloride channel | 310,000 tested, 1.2% active | Q8BHY3 | AID 588511 | HEK293 TMEM16A/YFP iodide influx fluorescence, ionomycin | normalized B-score (activity score, 25-100; higher = stronger inhibition) at 10 µM;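 active = ratio plate-corrected score three or more library SD toward inhibition, starting fluorescence score within five deviations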;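 note: score derived from kinetic fluorescence span divided by baseline fluorescence per well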
Kir21 block – blocks the mouse Kir2.1 inward-rectifier potassium channel. P35561. HEK293-Kir2.1, FluxOR thallium flux fluorescence; active compounds read low. B-score at 10 µM. 310,000 tested, 0.85% active. AID 1672;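 active = fluorescence ratio B-score at or below minus 3 SD of library scores, with starting-brightness B-score within 2 SD, cut at about -4.2 in these data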;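 note: channel flux triggered by added potassium and thallium sulfate stimulus; B-score of peak minus minimum fluorescence over baseline after thallium stimulus; more negative B-score means stronger Kir2.1 block with less thallium influx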
KCNK3 inh conf – human KCNK3 channel inhibition, confirmation assay; shares compounds with KCNK3 block; CHO-KCNK3 thallium flux, FluxOR fluorescence; 0% buffer, 100% carvedilol maximal block; ratio percent of control, % at 10 µM; 2,400 tested, 99% active;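 active = ratio percent of control, averaged over triplicates, above buffer control mean plus 5 SD, cut at about 64% in these data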;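 note: ratio is the fluorescence rise from min to max over baseline after thallium stimulus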
KCNK3 noninduced – KCNK3 inhibitor counter-screen hit in non-induced cells. shares compounds with KCNK3 block. non-induced KCNK3 parental cells, FluxOR thallium flux; active compounds read low. thallium flux ratio (lower = more inhibition) at 10 µM. 2,400 tested, 40% active. AID 651747;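 active = thallium flux ratio, averaged over three wells, more than 5 SD below the buffer control mean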;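 note: host cells are CHO cells without KCNK3 induction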
Hits are given with their value; . = inactive; / = no result given.

SMILES | KCNK9 block | TMEM16A act | KCNK3 block | ANO1 block | Kir21 block | KCNK3 inh conf | KCNK3 noninduced
CCNc1ccc2c(Cl)cc(=O)oc2c1 | . | . | . | . | . | / | /
N#C/C(=N\Nc1ccc(S(=O)(=O)N2CCOCC2)cc1)C(N)=S | . | . | . | . | . | / | /
O=C(COc1ccc([N+](=O)[O-])cc1)NCc1ccncc1 | . | . | . | . | . | / | /
COc1ccc(S(=O)(=O)NCCSc2ccc(Cl)cc2)cc1OC | . | . | . | . | . | / | /
CC(C)(C)c1ccc(OCC(=O)N/N=C/C2CC=CCC2)cc1 (stereo not drawn) | -7.2 | . | -10 | . | . | 96 | .
CC(C)CNC(=S)N1CCN(c2nc(-c3ccc(Cl)cc3)cs2)CC1 | . | . | -9.8 | . | . | 140 | 0.12
Cc1cc(C)cc(OC(C)C(=O)Nc2ccccc2C(=O)NCc2cccnc2)c1 (stereo not drawn) | . | . | -9.7 | . | . | 84 | 0.16
Cc1ccc(CN2CCSCC2)cc1 | . | . | . | . | . | / | /
COc1ccc(C[C@H]2CN3C(=NC[C@@H]3Cc3ccc(O)cc3)N2CCNC(=O)c2ccc(C)c(Br)c2)cc1 | . | . | . | . | . | / | /
CCOc1ccc(NC(=O)N2CCC(c3nc4ccccc4[nH]3)CC2)cc1 | . | . | . | . | . | / | /
O=C(Nc1cccc(NC(=O)c2cccnc2)c1)c1ccccc1 | . | . | -9.1 | . | . | 96 | .
CCCc1nc2nc(C)c(NS(=O)(=O)c3ccc(CC(C)C)cc3)c(=O)n2[nH]1 | . | . | . | . | . | / | /
CC(=O)c1cc(C(=O)Nc2ccc3ccccc3c2)c(C)o1 | . | . | -11 | . | . | 53 | .
CCCSc1nnc2c(n1)OC(c1cccn1C)N(C(C)=O)c1ccccc1-2 (stereo not drawn) | . | . | -13 | . | . | 122.3 | .
CSc1ccccc1C(=O)N(C)C(c1ccccc1)c1ccccc1 | . | . | -9.1 | . | . | 108 | .
N#CCCSc1nc(N2CCOCC2)c2c(c1C#N)CCCC2 | . | . | . | . | . | / | /
CCNC(=S)N1CCc2cc(OC)c(OC)cc2C1COc1ccc(F)cc1 (stereo not drawn) | . | . | -8.71 | . | . | 102.0 | .
CC(C)c1cc(NCCCN2CCOCC2)n2c(nc3ccccc32)c1C#N | . | . | . | . | . | / | /
Cc1ccc(NC(=O)/C=C/c2ccco2)cc1S(=O)(=O)N1CCCCCC1 | . | . | -9.39 | 25 | . | 124.0 | 0.121
N#C/C(=N\Nc1cccc(C(F)(F)F)c1)C(=O)c1csc(-c2cccnc2)n1 | . | . | -9.43 | 100 | . | 100.7 | 0.13
O=C(CSc1nc2ccccc2c(=O)n1CC1CCCO1)Nc1ccccc1Cl (stereo not drawn) | -7.62 | . | -12.2 | . | . | 104.0 | .
COC(=O)C1=C(C(=O)OC)[C@]2([C@@H]3CC=CCN[C@@H](Cc4ccccc4)C(=O)N3Cc3ccccc3)C=C[C@H]1O2 | / | . | . | / | / | / | /
O=C(CSC1=N/C(=C/c2ccco2)C(=O)N1c1ccc(OC(F)F)cc1)NC1CCS(=O)(=O)C1 (stereo not drawn) | . | . | -8.9 | . | . | 83 | .
COc1ccc(/C=C/C(=O)O)cc1S(=O)(=O)N1CCc2ccccc2C1 | . | . | . | . | . | / | /
CC1=C([N+](=O)[O-])C(c2ccc(Cl)cc2)NC(=O)N1 (stereo not drawn) | . | . | . | . | . | / | /
C[C@@H]1CC=C[C@H]2[C@H]1C(=O)N(Cc1ccccc1)[C@H]2c1ccc(F)c(/C=C/c2ccccc2)c1 | . | . | . | . | . | / | /
Cc1cccc(-n2nc([N+](=O)[O-])c(=NC3CCN(Cc4ccccc4)CC3)n2O)c1 | . | . | . | . | . | / | /
COc1cc2c(cc1OC)C(c1ccccc1)N(C(=O)c1ccco1)CC2 (stereo not drawn) | . | . | -11 | . | . | 97 | .
COc1cccc(NC(=O)CN(C)C(=O)c2cc(-c3cccc(Br)c3)nc3ccccc23)c1 | . | . | -14 | . | . | 128 | .
